Sampled rows, rich in hits. Any-hit rate of the full collection: about 5.7%.
MPTP inh – mitochondrial permeability transition pore inhibitors, primary screen, biochemical, isolated mouse mitochondria, absorbance; inhibition, % at 10 µM; 360,000 tested, 1.4% active; Ca2+ swelling absorbance, 30 min;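 active = inhibition of 50% or more, scaled per plate between neutral and stimulator controls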
FAS TE block – FAS thioesterase domain inhibitors, primary screen, biochemical, fluorescence intensity, uHTS. Fatty acid synthase (Homo sapiens), P49327. 360,000 tested, 0.67% active. recombinant FAS-TE, OMFH fluorogenic substrate, fluorescence endpoint. inhibition, % at 15 µM;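 active = compounds whose normalised, plate-corrected inhibition of enzyme fluorescence in the single-dose primary screen is 50% or more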
Myeloid diff MLP – induction of myeloid progenitor differentiation, primary screen, cell-based, flow cytometry, MLPCN library | ER-HoxA9 myeloid progenitors, lysozyme-GFP differentiation | calls only at 10 µM | 360,000 tested, 1% active;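 active = normalized GFP-positive differentiation at or above the plate's own cutoff, the solvent-only control mean plus 3 SD; inconclusive = no clear call, values can overlap the other calls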;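 note: cells exposed to compound for four days before flow analysis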
rCAG RNA binder – binders of r(CAG) RNA repeats, primary screen, biochemical, fluorescence. inhibition, % at 3 µM. 370,000 tested, 1.3% active. AID 651821, 2012. r(CAG) RNA repeat, TO-PRO-1 dye displacement fluorescence;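 active = inhibition above the plate cutoff, the mean of all test compounds on that plate plus 3 SD, cut at about 35% in these data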;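 note: higher means more dye released from RNA so lower well fluorescence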
GRIN3A LBD mod – binders of NR3A ligand-binding domain, primary screen, biophysical, differential scanning fluorimetry, uHTS; Glutamate receptor ionotropic, NMDA 3A (GRIN3A) ligand-binding domain; NR3A LBD differential scanning fluorimetry, Tm shift; 0% = protein alone, 100% = glycine-bound protein; Tm shift relative to glycine control, % at 25 µM; 340,000 tested, 2.5% active;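 active = melting temperature shift of at least 10% of the positive control shift, at one fixed dose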
FAS-TE inh conf – FAS thioesterase domain inhibitors, confirmation, biochemical, fluorescence intensity, single concentration. recombinant FAS-TE, OMFH fluorogenic substrate. 2,300 tested, 45% active. inhibition, % at 15 µM. AID 624325, 2012. shares compounds with FAS TE block;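 active = compounds inhibiting the enzyme by at least 50% at 15 µM in any one of the replicates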
Of the large screens only hits and unclear results are named; the others gave an inactive call (follow-up assays come after a bar, where shown).

CCOC(=O)c1c(C)[nH]c(=S)c(C#N)c1-c1ccc(OC)cc1	none
CC(C)(C)c1ccc(/C=C2\CCn3c2nc2cc(C(=O)O)ccc2c3=O)cc1	FAS TE block 84 (no result: rCAG RNA binder) | FAS-TE inh conf 88
Cc1ccc(C(=O)N2CCC[C@@H]2C(=O)N2CCC[C@@H]2C(=O)NCc2ccccc2)cc1	none (no result: MPTP inh, FAS TE block, Myeloid diff MLP, GRIN3A LBD mod)
COc1ccc(-c2cc(C(=O)Nc3nc4c(C)cccc4s3)c3ccccc3n2)cc1OC	FAS TE block 68 | FAS-TE inh conf inactive
CC1(C)CC(=O)C=C(c2ccc(COC(=O)Cc3ccccc3)cc2)C1=O	FAS TE block 73.4 (no result: GRIN3A LBD mod) | FAS-TE inh conf inactive
COC(=O)Cc1nnn2c1[C@@H](C)[C@@H](c1ccccc1Br)O[C@@H](C)C2	none (no result: MPTP inh, FAS TE block, Myeloid diff MLP, GRIN3A LBD mod)
Cc1cc(S(=O)(=O)ON2C(=O)c3ccccc3C2=O)ccc1F	FAS TE block 82 | FAS-TE inh conf 79
S=C(N/N=C/c1ccco1)NC1CC2CCC1C2 (stereo not drawn)	none
COC(=O)[C@]1(Cc2ccccc2)N[C@H](c2ccc(-c3ccccc3)cc2)[C@@H]2C(=O)N(C)C(=O)[C@@H]21	FAS TE block 56 | FAS-TE inh conf inactive
CCC(=O)OCCNc1cc(Sc2nc3ccccc3[nH]2)c2nonc2c1[N+](=O)[O-]	FAS TE block 80.3, Myeloid diff MLP inconclusive | FAS-TE inh conf 82.6
COc1ccc(C(=O)C2(C(=O)NCc3ccccc3)CC(c3ccccn3)=NO2)cc1 (stereo not drawn)	none (no result: MPTP inh, FAS TE block, Myeloid diff MLP, GRIN3A LBD mod)
COC(=O)[C@]12C[C@H](CC(=O)NCc3cccc(C(F)(F)F)c3)C(=O)N(Cc3cccc4ccccc34)C1=C[C@H](C1CCCC1)O[C@@H]2C	none (no result: MPTP inh, FAS TE block, Myeloid diff MLP, GRIN3A LBD mod)
CCOc1ccccc1-c1cc(NC)ncn1	none (no result: GRIN3A LBD mod)
COC(=O)[C@H]1[C@H]2C[C@@H]3c4[nH]c5cc(OC)ccc5c4CCN3C[C@H]2C[C@@H](OC(=O)/C=C/c2cc(OC)c(OC)c(OC)c2)[C@@H]1OC	FAS TE block 54.2 | FAS-TE inh conf inactive
COc1ccc2[nH]c3c(c2c1)CCN1C(=O)C(CC(=O)NC(C)(C)C)C[C@H](C(=O)N2CCOCC2)[C@@]31CCC1CCCC1 (stereo partly drawn)	FAS TE block 53.4 | FAS-TE inh conf 68.8
C/C(=N\Nc1nc(-c2ccccn2)nc2ccccc12)c1ccc(F)cc1	none (no result: rCAG RNA binder)
COc1ccc(Cl)cc1NC(=O)c1nnn(CC(=O)Nc2ccc(OC)c(OC)c2)c1N	none
CC1=CSC2=NC(=O)/C(=C\c3cccn3-c3ccccc3)C(=N)N12	none
COc1cc(NC(=O)COc2ccc(-n3ccnc3)cc2)cc(OC)c1	none
CCc1ccc(Nc2nnc(SCC(=O)NC(=O)c3cccn3C)s2)cc1	none
CC(C)(C)N1C(=O)[C@H]2[C@@H](c3ccc(Br)cc3)N3C(=O)N(c4cccc(Cl)c4)C(=O)[C@@]3(Cc3ccccc3)[C@H]2C1=O	FAS TE block 96 | FAS-TE inh conf inactive
COc1ccc(N2C(=O)C3ON(C4SC(=S)N(C)C4(C)C)C(c4ccc(Cl)cc4)C3C2=O)cc1 (stereo not drawn)	FAS TE block 70.9 | FAS-TE inh conf inactive
CC[C@@]12C(=O)N(c3cccc(Br)c3)C(=O)N1[C@H](c1ccc(OC)cc1)[C@@H]1C(=O)N(C(C)(C)C)C(=O)[C@@H]12	none
COc1cccc(-c2cc3nc4c(c(N5CCC6(CC5)OCCO6)n3n2)CCC4)c1	FAS TE block 55 | FAS-TE inh conf inactive
CSc1ccc(/C=C2/C(=N)N3N=C(CC(=O)N4CCCC4)SC3=NC2=O)cc1	none
Cc1ccc(C2(C)NC(=O)N(CC(=O)Nc3cc(S(=O)(=O)N(C)C)ccc3C)C2=O)cc1 (stereo not drawn)	none
COc1ccccc1[C@H]1C(c2ccccc2)=NN(c2ccccc2)[C@@H]1CO	none (no result: rCAG RNA binder)
O=c1c2ccccc2c(C=Nc2ccc(S(=O)(=O)N3CCCCC3)cc2)c(O)n1-c1ccc(Cl)cn1	FAS TE block 61.3 | FAS-TE inh conf inactive
O=S1(=O)c2ccc(Br)cc2OC[C@H](Cc2ccccc2)N1Cc1cn(Cc2ccc(Cl)cc2)nn1	none (no result: MPTP inh, FAS TE block, Myeloid diff MLP, GRIN3A LBD mod)
CCc1nnc(NS(=O)(=O)c2ccc(NC(=O)c3ccccc3C)cc2)s1	none
Cc1cc2cc(CN(Cc3cccs3)C(c3nnnn3C(C)(C)C)C(C)C)c3nnnn3c2cc1C (stereo not drawn)	FAS TE block 52 | FAS-TE inh conf inactive
COC(=O)c1ccc(Cn2nc(C)cc2C)cc1	none
FC(F)Sc1ccc(-n2cc(-c3ccc(Cl)cc3)[n+]3c2CCC3)cc1	none
O=c1[nH]c(=O)n2c(c1-c1ccccc1)OC(CBr)C2 (stereo not drawn)	none (no result: GRIN3A LBD mod)
NS(=O)(=O)c1ccc(NC(=S)N2CCN(c3cccc(Cl)c3)CC2)cc1	none
Cc1ccc(S(=O)(=O)NCCC2=CCCCC2)cc1	none
O=C(Nc1nc2ccccc2s1)c1ccc(N2CCCCC2)c([N+](=O)[O-])c1	FAS TE block 54 | FAS-TE inh conf inactive
COc1ccc([C@@H]2[C@@H]3C(=O)N(C(C)(C)C)C(=O)[C@@H]3[C@]3(Cc4ccccc4)C(=O)N(c4cccc(Cl)c4)C(=O)N23)cc1	FAS TE block 79 | FAS-TE inh conf inactive
Cn1cc(C(=O)NCC2COc3ccccc3O2)c(=O)c2cc(S(=O)(=O)N3CCCCC3)ccc21 (stereo not drawn)	FAS TE block 53 | FAS-TE inh conf inactive
COc1ccc(C2=NOC(COc3ccc([N+](=O)[O-])cc3)C2)cc1 (stereo not drawn)	FAS TE block 53.7 | FAS-TE inh conf inactive
CC1=C(C(=O)OCc2ccc3c(c2)OCO3)C(c2ccc(Cl)cc2)NC(=O)N1 (stereo not drawn)	Myeloid diff MLP inconclusive (no result: GRIN3A LBD mod)
COc1ccc(C)cc1N(C(=O)COc1cccc(F)c1)c1nc2ccccc2s1	none
COc1cc(-c2cc(C(=O)Nc3c(Cl)cc(Cl)cc3Cl)c3ccccc3n2)cc(OC)c1OC	FAS TE block 56 | FAS-TE inh conf inactive
Cc1ccc(S(=O)(=O)N2C[C@H]3[C@H]4C(=O)N(C5CCCCC5)C(=O)[C@H]4CC(=O)[C@H]3[C@@H]2c2ccccc2Cl)cc1	FAS TE block 62.0 (no result: GRIN3A LBD mod) | FAS-TE inh conf inactive
CN(C)S(=O)(=O)c1cccc(NC(=O)c2cc([N+](=O)[O-])ccc2N2CCCCC2)c1	FAS TE block 59 | FAS-TE inh conf 55
CC(=O)Nc1ccc(NC(=O)c2ccccc2S(=O)(=O)c2ccc([N+](=O)[O-])cc2)cc1	FAS TE block 59 | FAS-TE inh conf 64
Cc1ccc(S(=O)(=O)N2C[C@H]3[C@H]4C(=O)N(c5ccccc5)C(=O)[C@H]4CC(=O)[C@H]3[C@@H]2c2ccccc2)cc1	none (no result: GRIN3A LBD mod)
O=S(=O)(c1ccc(-c2csc(-c3cccnc3)n2)cc1)N1CCCCC1	FAS TE block 77 | FAS-TE inh conf 83
CCCCC[C@@H]1[C@H]2[C@H]3C(=O)N(c4ccccc4)C(=O)[C@H]3CC(=O)[C@H]2[C@H](c2ccccc2)N1S(=O)(=O)c1ccc(C)cc1	FAS TE block 58.8 (no result: GRIN3A LBD mod) | FAS-TE inh conf inactive
COC(=O)c1cc(S(=O)(=O)NCC2CCN(C(=O)C(=O)c3cccs3)CC2)cs1	none (no result: MPTP inh, FAS TE block, Myeloid diff MLP, GRIN3A LBD mod)
Cc1ccc(F)cc1NCC(=O)Nc1ccc(Cl)cc1F	none
